Inconclusive results are not listed. A call without a number means that no potency is given here. Values without a mark were called inactive. Calls of active or inactive are those of the source. Calls follow the shape of the full dose curve; tested in HEK293 reporter line.
Assay: qHTS for Inhibitors of the Functional Ribonucleoprotein Complex (vRNP) of Lassa (LASV) Arenavirus: LASV Primary Screen - GLuc reporter signal (AID 1347082); also: nearly all actives have a fitted effect of over 60% in size
Conditions: LASV minigenome vRNP, Gaussia luciferase reporter; series mostly up to 57.5 µM

SMILES | Potency | activity change, negative = inhibition
CCn1nc(C(=O)O)c(=O)c2cc3c(cc21)OCO3 | inactive | 
COc1ccc(C(=O)CC(=O)c2ccc(C(C)(C)C)cc2)cc1 | inactive | 
CC(=O)OCC(=O)[C@H]1CC[C@H]2[C@@H]3CCC4=CC(=O)CC[C@]4(C)[C@H]3CC[C@]12C | inactive | 
CNC[C@H](O)[C@@H](O)[C@H](O)[C@H](O)CO | inactive | 
Cc1cc(OI)c(C(C)C)cc1-c1cc(C(C)C)c(OI)cc1C | inactive | 
NS(=O)(=O)c1ccc(C(=O)O)cc1 | inactive | 
CN1CCN2c3ncccc3Cc3ccccc3C2C1 (centres undefined) | inactive | 
NC(=O)N1c2ccccc2C=Cc2ccccc21 | inactive | 
Cc1c(C)c2c(c(C)c1O)CCC(C)(COc1ccc(CC3SC(=O)NC3=O)cc1)O2 (centres undefined) | inactive | 
Nc1nc(-c2ccccc2)c(Br)c(=O)[nH]1 | inactive | 
CCCNC(C)C(=O)Nc1ccccc1C (centres undefined) | inactive | 
CCCc1nn(C)c2c(=O)[nH]c(-c3cc(S(=O)(=O)N4CCN(C)CC4)ccc3OCC)nc12 | inactive | 
COc1ccnc(CS(=O)c2nc3ccc(OC(F)F)cc3[nH]2)c1OC (centres undefined) | inactive | 
CCCCN(CCCC)CCCOC(=O)c1ccc(N)cc1 | inactive | 
Oc1ccccc1 | inactive | 
CCN(CC)CCNC(=O)c1cc(S(C)(=O)=O)ccc1OC | inactive | 
CC1CC(OC(=O)c2ccccc2O)CC(C)(C)C1 (centres undefined) | inactive | 
Cc1c(C(=O)O)c(O)cc2c1C(=O)c1c(O)c([C@@H]3O[C@H](CO)[C@@H](O)[C@H](O)[C@H]3O)c(O)c(O)c1C2=O | inactive | 
C[C@]12CCC(=O)C=C1CC[C@H]1[C@@H]3CC[C@](O)(C(=O)CO)[C@@]3(C)C[C@H](O)[C@@]12F | inactive | 
N=C(N)N1CCc2ccccc2C1 |  | -8.85% [at 5.82 µM]

SMILES | Potency | activity change, negative = inhibition
CC(=O)NO | inactive | 
NC1CCN(c2nc3c(cc2F)c(=O)c(C(=O)O)cn3-c2ccc(F)cc2F)C1 (centres undefined) | inactive | 
CCc1oc2ccccc2c1C(=O)c1cc(I)c(O)c(I)c1 | inactive | 
CC(C)(C)c1ccc(O)cc1 | inactive | 
Cc1cc(=O)c2c(O)c3c(O)cc(=O)c4c3c3c(cc(O)c1c23)C(C)(C)C=4O | inactive | 
CC(=O)OCC[N+](C)(C)C | inactive | 
NCC[C@H](O)C(=O)N[C@@H]1C[C@H](N)[C@@H](O[C@H]2O[C@H](CN)[C@@H](O)[C@H](O)[C@@H]2O)[C@H](O)[C@@H]1O[C@H]1O[C@H](CO)[C@@H](O)[C@H](N)[C@@H]1O |  | -6.8% [at 0.757 µM]
CC(C)NNC(=O)c1ccncc1 | inactive | 
CC(=O)CC(c1ccccc1)c1c(O)c2ccccc2oc1=O (centres undefined) | inactive | 
CCCC(=O)OCOC(=O)C1=C(C)NC(C)=C(C(=O)OC)C1c1cccc(Cl)c1Cl (centres undefined) | inactive | 
CCCCCCNC(=O)n1cc(F)c(=O)[nH]c1=O | inactive | 
Cc1ccc(C(=O)C(=O)O)cc1C | inactive | 
CCCCCCCC(=O)[O-].CCCCCCCC(=O)[O-].[Zn+2] | inactive | 
Clc1ccc2c(c1)Nc1ccccc1S2 | inactive | 
Nc1ncn([C@H]2C[C@H](O)[C@@H](CO)O2)c(=O)n1 | inactive | 
COc1ccc(C(=O)N2CCN(CC(=O)N3CCOCC3)CC2)cc1 | inactive | 
Nc1c(I)cc(I)c(C(=O)N(CCC(=O)O)c2ccccc2)c1I | inactive | 
CCn1cc(C(=O)O)c(=O)c2cnc(N3CCNCC3)nc21 | inactive | 
CCOc1ccc(NS(=O)(=O)c2ccc(N)cc2)nn1 | inactive | 

Reference: PubChem BioAssay (NCATS)
